Bioassay records deposited in PubChem by several laboratories.
This is one part of a sample in which hits are shown more often than they occur.
Ec RNAP inh = E. coli RNAP inhibitors, biochemical. inhibition, %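 (tested at 10 µM)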. 62,000 compounds, 0.2% hits. DNA-directed RNA polymerase subunit beta (Escherichia coli (strain K12)), P0A8V2. E. coli RNA polymerase, fluorescence transcription assay; in the data active = inhibition above about 20%;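 note: 0% = enzyme without compound and 100% = no enzyme blank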
TNAP act mid DEA = human TNAP enzyme activators, primary screen, biochemical, luminescent, intermediate phosphate acceptor level. Alkaline phosphatase, tissue-nonspecific isozyme (Homo sapiens), P05186. purified TNAP, CDP-star luminescence, 100 mM DEA, 30 min; active compounds read high; scale: 0 levamisole-inhibited, 1 vehicle-only enzyme. activation factor at 20 µM. 64,000 tested, under 10 active. AID 813, 2007;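 active = activation factor of at least 2 at 20 µM, relative to controls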
PLAP activator = PLAP enzyme activators, biochemical, luminescence, HTS | AID 696, 2007 | purified PLAP enzyme, luminescent substrate read-out; active compounds read high | Alkaline phosphatase, placental type (Homo sapiens), P05187 | activation fold at 20 µM | 96,000 compounds, 1.2% hits; in the data active = activation fold above about 2
Target sequence (P05187 whole entry, looked up): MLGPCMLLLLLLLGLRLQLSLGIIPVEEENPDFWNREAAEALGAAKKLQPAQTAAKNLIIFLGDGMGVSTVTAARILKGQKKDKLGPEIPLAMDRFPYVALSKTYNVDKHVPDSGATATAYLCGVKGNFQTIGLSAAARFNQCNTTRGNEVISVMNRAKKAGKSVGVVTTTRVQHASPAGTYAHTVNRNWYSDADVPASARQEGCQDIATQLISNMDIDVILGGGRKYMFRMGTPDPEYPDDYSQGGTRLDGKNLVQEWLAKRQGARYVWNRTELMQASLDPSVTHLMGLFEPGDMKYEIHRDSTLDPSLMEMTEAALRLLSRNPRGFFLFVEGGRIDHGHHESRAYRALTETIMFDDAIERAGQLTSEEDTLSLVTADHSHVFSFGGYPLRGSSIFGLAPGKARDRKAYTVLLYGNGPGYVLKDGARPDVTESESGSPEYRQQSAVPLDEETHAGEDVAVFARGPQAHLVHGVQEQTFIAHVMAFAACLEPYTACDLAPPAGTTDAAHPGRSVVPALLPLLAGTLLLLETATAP
Active calls of the source: *; x = not tested or not shown.

SMILES	Ec RNAP inh	TNAP act mid DEA	PLAP activator
CCCNc1nc(C)c(C(C)=O)cc1C#N	x	x	0.9
Cc1cc(C)n2c(SC/C(O)=C(\C#N)c3nc4ccccc4[nH]3)nnc2n1	-2.4	0.9	2*
Cc1ccc(C)c(NC(=S)NNC(=O)c2ccc(Br)o2)c1	x	x	2.3*
COc1ccc(OC/C(O)=C(\C#N)c2nc3ccccc3[nH]2)cc1	x	x	1.2
CC1CCCCN1C(=O)Cn1cc(/C=C2/C(=O)Nc3ccccc32)c2ccccc21 (configuration not stated)	x	x	1.2
c1ccc(Nc2nc3ccccc3[nH]2)nc1	10.8	1.2	2.2*
COc1cc2c(C(=O)Nc3ccc4c(c3)OCO4)cn(CC(C)C)c(=O)c2cc1OC	11.7	0.9	2.4*
CC(Oc1ccc(Cl)cc1Cl)c1nc(-c2ccc(NC(=O)c3ccco3)cc2)no1 (configuration not stated)	x	x	1
Cc1ccc(-c2n[nH]c(=S)n2/N=C/C=C\c2ccccc2[N+](=O)[O-])cc1	x	x	1.4
CC(=O)N(c1ccc(N(C(C)=O)S(=O)(=O)c2cccs2)cc1)S(=O)(=O)c1cccs1	23.7*	0.9	1
Cc1cc(NC(=O)c2cc(-c3cccnc3)nc3c(C)c(C)ccc23)no1	9.9	1	1.1
CCCn1c(SCC(=O)NC(=O)Nc2ccc(C)cc2C)n[nH]c1=O	9.7	0.9	1.2
CCCc1ccc(Oc2c(-c3ccc(O)c(C)c3O)n[nH]c2C)cc1	1.1	1.1	1.8
Cc1ccccc1CN(c1ccc(C(=O)N2CCCC2)cc1)S(C)(=O)=O	1.3	0.9	1.4
COc1ccc(OC)c(N2C(=O)[C@@H]3C(c4ccccc4Cl)=NO[C@@H]3C2=O)c1	4.8	0.9	1.1
CCc1ccc(N2CC(C(=O)Nc3ccc(C)c(S(=O)(=O)N4CCOCC4)c3)CC2=O)cc1 (configuration not stated)	x	x	2*
CCOC(=O)c1c(C)[nH]c(C(=O)OC/C(O)=C(\C#N)c2nc3ccccc3[nH]2)c1C	12.8	1	2.1*
O=C(CCC1CCCCC1)N1CCN(Cc2ccc3c(c2)OCO3)CC1	2.0	1	1.3
Cc1[nH]c2ccc(-c3n[nH]c(=S)n3C)cc2c1C	1.7	0.9	1.8
O=C(CCC1CCCCC1)Nc1c[nH]c(=O)[nH]c1=O	x	x	1
O=C1c2cccc3c(O)ccc(c23)C(=O)N1Cc1ccccc1	x	x	0.8
COc1c(S(=O)(=O)n2nc(C)cc2C)ccc(Cl)c1Cl	-4.6	0.9	1.3
COc1cccc(Oc2ccc(N)cn2)c1	6.2	0.9	1.1
C=CCn1c(O)c(C(CC)=NCc2cccnc2)c(=O)[nH]c1=O	6.2	1	0.9
Cc1[nH]n(-c2ccccc2)c(=O)c1/C=N/NC(=O)c1cccc([N+](=O)[O-])c1	x	x	1.1
SMILES	Ec RNAP inh	TNAP act mid DEA	PLAP activator
c1ccc(Cn2nnnc2CN2CCOCC2)cc1	x	x	1
O=C(NCCSc1c[nH]c2ccccc12)C1CC1	x	x	0.9
O=C(NC1(C(F)(F)F)NC(=O)N(C2CCCC2)C1=O)C1CC1 (configuration not stated)	-11.4	0.9	1
O=C(CSc1nc2[nH]ncc2c(=O)n1-c1ccccc1)c1ccc2c(c1)OCCO2	7.8	1	2.4*
COc1cccc(NC(=O)[C@@H]2CCCN2C(=O)C2CCN(S(=O)(=O)c3ccc(C)cc3)CC2)c1	9.7	0.9	2*
CC(C)N(Cc1nc(-c2ccc(Cl)cc2)no1)C(=O)CN(C)S(=O)(=O)c1ccc(Cl)cc1	20.7*	0.8	0.9
Cc1onc(-c2c(F)cccc2Cl)c1C(=O)Nc1nnc(C2CC2)s1	-1.4	1	1.2
COc1ccc(C(=O)CSc2ncn[nH]2)cc1OC	1.3	0.9	2.1*
COCCCNC(=S)NNC(=O)c1ccc2c(c1)OCO2	x	x	2.2*
CC(=O)NC1(c2ccc(F)cc2)CCN(C(=O)Nc2ccc(F)cc2F)CC1	x	x	1.4
COc1ccc(NC(=O)NCCN2CCN(c3cccc(Cl)c3)CC2)cc1	2.0	1	1.2
O=C(CSc1nc2c(c(=O)[nH]1)CCCC2)Nc1ccc(Cl)cc1F	5.7	1	1.3
CC1(C)CC(=O)c2cnn(-c3nc4ccccc4[nH]3)c2C1	5.6	1	2.1*
C=CCNC(=S)NNC(=O)c1ccc(OCC(C)C)cc1	x	x	1.4
Cc1cc(C)c2ccc(NN)nc2c1O	x	x	2*
c1coc(C2Nc3cccc4cccc(c34)N2)c1	20.9*	0.8	1.1
CCCn1c(SCC(=O)Nc2nnc(CC)s2)nc2c1c(=O)n(C)c(=O)n2C	0.2	1	1
Cc1ccc(NC(=O)CCC(=O)NNC(=O)c2cccs2)cc1C	x	x	2*
CCOc1cc(C2c3c(n[nH]c3C)C(=O)N2c2ccc(C)cc2)ccc1O (configuration not stated)	x	x	1.9
COc1ccc(OC)c(S(=O)(=O)N2CCC(C(=O)Nc3cccc(C)c3)CC2)c1	x	x	2.2*
O=C(CCl)NCc1c(Cl)cccc1-n1cccc1	x	x	1
CCOC(=O)c1cc(Br)c(=O)n2ccccc12	x	x	0.8
COc1cc(C2c3c(n[nH]c3C)C(=O)N2c2ccc(C)cc2)ccc1O (configuration not stated)	7.8	0.8	2.2*
O=C(NNC(=S)NC(=O)c1cccnc1)c1ccccc1	x	x	2.1*
COC(=O)C1=C(C)N=c2s/c(=C3\C(=O)Nc4ccccc43)c(=O)n2C1c1ccccc1 (configuration not stated)	11.8	0.8	x
SMILES	Ec RNAP inh	TNAP act mid DEA	PLAP activator
O=C(NCN1C(=O)C2C3C=CC(C3)C2C1=O)Nc1nccs1 (configuration not stated)	-0.8	1	x
Cc1ccc(NC(=O)CCC(=O)NNC(=O)c2ccco2)c(C)c1	x	x	1.5
Cc1ccc(OCCN2CCN(c3ncnc4sc(C)c(C)c34)CC2)cc1	x	x	2.2*
C/C(=N/NC(=O)c1cc2ccccc2cc1O)C1C(=O)c2ccccc2C1=O	x	x	1.9
C=CCN1C(=O)C(CC(=O)O)SC1=Nc1c(C)n(C)n(-c2ccccc2)c1=O (configuration not stated)	7.7	1	1.3
Cc1ccc(C(=O)CSC2=NC(N)=C(C#N)C3(CCCCC3)C2C(N)=O)cc1 (configuration not stated)	7.1	0.9	1.3
Cc1c(NC(=O)C(C)NCC2CCCO2)c(=O)n(-c2ccccc2)n1C (configuration not stated)	x	x	1.1
COc1ccc(OC)c(N(CC(=O)Nc2cccnc2)S(=O)(=O)c2ccccc2)c1	x	x	2.2*
CCN1CCN(Cc2cccc(Oc3ccc(Cl)cc3)c2)CC1	x	x	1.7
CC(C)CNC(=S)NNC(=O)c1ccc2c(c1)OCO2	x	x	1.7
COc1ccc(N/C(=C(/C(Cl)=C(Cl)Cl)[N+](=O)[O-])n2nnc3ccccc32)cc1OC	x	x	1
Cc1ccc(NC(=S)NNC(=O)c2ccco2)cc1	x	x	1.8
Cc1ccc(NC(=O)Cc2ncc(C(F)(F)F)cc2Cl)cc1Cl	x	x	1.1
C=CCn1c(C)cc(C(=O)CSc2n[nH]c(N)n2)c1C	x	x	2.7*
Cc1ccc2c(c1)c(CC(=O)Nc1ccc(F)cc1)c(C(=O)O)n2C	x	x	1.4
CN(C(=O)CSc1nc(-c2ccccc2)cn1N)C(c1ccccc1)c1ccccc1	x	x	1.6
COc1cccc(Oc2cn[nH]c2-c2ccc(O)cc2O)c1	-3.7	0.9	2*
COc1ccc(NC(=O)CN2CCOCC2)cc1	x	x	1
CCOc1ccc2c(c1)n(CO)c(=S)n2CO	5.6	1	2.3*
